An excerpt weighted towards active compounds, which were near 4% of everything screened.
MITF TRPM1 HTS: activators of MITF-driven TRPM1 promoter activity in SK-MEL-5 cells; SK-MEL-5 TRPM1-promoter luciferase, 24 h; % of positive control, neutral wells = 0; activation, % at 12.5 µM; 300,000 compounds, 0.75% hits;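 active = mean activation of at least 80% with every replicate also reaching 80%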;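 also: 0% = neutral control wells and 100% = parthenolide positive control wells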
EWS-Fli inh: EWS/Fli transcriptional activity inhibition; A673 NR0B1-luciferase reporter, viability-normalised; inhibition, % at 12.6 µM; 350,000 compounds, 0.67% hits;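 active = mean inhibition of at least 50% after viability correction, with every replicate also passing that limit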;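 also: firefly luciferase signal divided by Alamar Blue viability fluorescence both relative to DMSO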
MITF TRPM1 inh: inhibitors of MITF-driven TRPM1 promoter in melanoma cells. SK-MEL-5 TRPM1 promoter luciferase, 24 h. inhibition, % at 12.5 µM. 330,000 compounds, 0.83% hits;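 active = mean inhibition across replicates of 60% or more, whatever share of single replicates reaches that level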
Wnt act: activators of Wnt/beta-catenin signaling; Wnt/beta-catenin reporter cell assay, activator, plate reader; activation, % at 9.35 µM; 300,000 compounds, 1.2% hits; in the data active = activation above about 30%, passing the limit was not always enough;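 also: 0% = neutral control wells and 100% = positive control wells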
PAX8 inh HTS: lowers PAX8-driven luciferase in RMG-I cells. RMG-I TPO-luciferase reporter, SteadyGlo, 24 h. inhibition, % at 12.6 µM. 360,000 compounds, 1.2% hits;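 active = mean replicate inhibition at least 60% with every replicate also reaching 60%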;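 also: luciferase light reporting Pax8 driven TPO promoter activity; plate controls were median of neutral control wells for no effect and mitoxantrone controls for full effect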
esBAF inh: SWI/SNF esBAF complex inhibition; reporter increase, % at 12.5 µM; 350,000 compounds, 2% hits; mouse ES cells, Bmi1-luciferase knock-in reporter, 24 h; 100% = twice the neutral-well signal; in the data active = activation above about 40%;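 also: 0% = median of the plate's neutral control wells and 100% = double that signal; a rise in the Bmi1 reporter signal indicates esBAF inhibition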
Starred values were filed as active, the others as inactive; ? = inconclusive; / = no result shown.

SMILES | MITF TRPM1 HTS | EWS-Fli inh | MITF TRPM1 inh | Wnt act | PAX8 inh HTS | esBAF inh
O=C(Nc1cc(Cl)cc(Cl)c1)c1cnn2cccnc12 | 18 | / | -19 | -4 | -24 | /
Cc1ccc(S(=O)(=O)Nc2ccc3c(c2)CC(=O)N([C@@H](C)CO)C[C@H](C)[C@@H](CN(C)C(=O)NC2CCCCC2)O3)cc1 | / | -2 | / | / | -3 | -2
CCCCC(=O)Nc1ccc(C(=O)c2ccccc2)cc1 | 23 | -44 | -23 | -4 | -82 | 49*
COc1ccc(N(CC(=O)Nc2cccc(SC)c2)S(C)(=O)=O)cc1 | 29 | / | -26 | / | / | 45*
CO[C@@H]1CC[C@H]2CCOc3ccc(C#N)cc3C(=O)N(C)C[C@H](C)C(=O)N(C)C[C@@H]1O2 | / | 2 | / | / | -13 | -2
CCOC(=O)c1nn(-c2ccc(Br)cc2)cc1C(=O)c1cccc2ccccc12 | 73 | / | -80 | / | / | 78*
CCCNC(=O)C[C@@H]1C[C@@H]2c3cc(NC(=O)c4ccc5c(c4)OCO5)ccc3O[C@@H]2[C@@H](CO)O1 | / | -6 | / | / | -6 | -10
CC(C)NC(=O)NCC[C@@H]1CC[C@@H](NC(=O)CCN2CCCCC2)[C@H](CO)O1 | / | / | / | / | / | -2
C[C@H](NC(=O)C[C@@H]1C=C[C@@H](NC(=O)Nc2ccc3c(c2)OCO3)[C@H](CO)O1)c1ccccc1 | / | 0 | / | / | -4 | 2
COc1ccc(/C=C/C(=O)Oc2cccc(/C=N/NC(=O)COc3c(C)cccc3C)c2)cc1 | 15 | / | -18 | / | / | 45*
COc1cccc2cc(-c3ccccc3)c(=O)oc12 | 62 | -57 | -65 | 35* | -192 | 32*
C[C@H]1CCCCO[C@H](CN(C)Cc2ccc(C(F)(F)F)cc2)[C@@H](C)CN([C@@H](C)CO)C(=O)c2cc(NS(=O)(=O)c3ccccc3)ccc2O1 | / | 15 | / | / | 65* | -3
COc1ccc(NC(=O)Nc2ccc3c(c2)C(=O)N([C@H](C)CO)C[C@@H](C)[C@H](CN(C)S(=O)(=O)c2ccc(OC)cc2)O3)cc1 | / | 4 | / | / | 2 | -2
O=C(Nc1nc(-c2ccccc2)cs1)c1ccccc1NS(=O)(=O)c1ccc(F)cc1 | -69 | / | 69* | -25 | 86* | /
Clc1ccc(-n2nnc(-c3cccnc3Cl)n2)cn1 | 126* | -135 | -118 | 41* | -156 | 52*
COCC(=O)Nc1ccc2c(c1)OC[C@H](C)N(CCC(F)(F)F)C[C@@H](C)[C@H](OC)CN(C)C2=O | / | -2 | / | / | 4 | 3
O=C(c1ccc(-c2ccccc2Cl)o1)N1CCCCCCC1 | ? | -59 | -75 | 40* | -183 | 54*
COc1cc(C2N=C(c3ccccc3)NO2)cc(Br)c1O (stereo not drawn) | -7 | / | 5 | / | / | 11
OCC1OC(n2cnc3c(NCc4ccccc4O)ncnc32)C(O)C1O (stereo not drawn) | -58 | -3 | 59 | -11 | 109* | /
COc1cccc(C(=O)Nc2cccc(C(C)=O)c2)c1 | 50 | -70 | -49 | 1 | -15 | 52*
CC1CN(C(=O)/C=C/c2ccc([N+](=O)[O-])s2)CC(C)O1 (stereo not drawn) | -43 | 29 | 44 | 4 | -11 | /
CCCCCCc1cc2cc(C(=O)Nc3ccccc3)c(=O)oc2cc1O | -70 | / | 72* | / | / | /
CCN1CCN(Cc2c3ccccc3cc3ccccc23)CC1 | 20 | -36 | -20 | 49* | 8 | 5
COc1ccccc1S(=O)(=O)N(C)C[C@H]1Oc2cc(C#CCC3CCCC3)ccc2S(=O)(=O)N([C@H](C)CO)C[C@@H]1C | / | -8 | / | / | 73* | 1
COc1ccc2c3c([nH]c2c1)[C@H](CO)N(C(=O)Nc1ccc(F)cc1)CC31CCN(S(=O)(=O)c2ccc(C)cc2)CC1 | / | 14 | / | / | / | /
SMILES | MITF TRPM1 HTS | EWS-Fli inh | MITF TRPM1 inh | Wnt act | PAX8 inh HTS | esBAF inh
O=C(C[C@H]1C=C[C@@H](NC(=O)Nc2ccc(F)cc2)[C@H](CO)O1)NCc1ccccn1 | / | -1 | / | / | 9 | 6
COCC(=O)Nc1ccc2c(c1)C(=O)N(C)[C@H]1CC[C@@H](CC(=O)NCc3ccccc3Cl)O[C@@H]1CO2 | / | 3 | / | / | 59 | 2
O=C(/C=C/c1ccco1)Nc1scc(-c2ccccc2)c1C(=O)O | 27 | -87 | -16 | 42* | -33 | /
CC1CCC/C=C/C(=O)c2c(O)cc(O)cc2CC(=O)O1 (stereo not drawn) | -91 | 45 | 92* | -3 | / | -6
Clc1ccc(Cn2nc(-c3ccccc3)nc2-c2ccccc2)cc1 | 32 | / | -34 | / | -104 | /
COc1ccccc1S(=O)(=O)N[C@@H]1CC[C@H](CC(=O)N2CCCCC2)O[C@@H]1CO | / | -2 | / | / | -2 | -4
O=C1c2ccccc2C(=O)N1OCCOCCOCCON1C(=O)c2ccccc2C1=O | -10 | / | 10 | 45* | -17 | -9
COCC(=O)N(C)C[C@@H]1Oc2ncc(-c3ccccc3F)cc2C(=O)N([C@@H](C)CO)C[C@H]1C | / | -5 | / | / | -26 | -3
CN(Cc1nc(-c2ccccn2)no1)S(=O)(=O)c1ccccc1 | / | / | 2 | 1 | / | 2
CCS(=O)(=O)c1ccc(N=Nc2ccc(O)c3ncccc23)c(OC)c1 | -65 | 11 | 66* | -1 | 97* | /
O=C(Nc1ccccc1)SC1CCCCC1 | 79 | -117 | -76 | 9 | -209 | 83*
Cc1cc(C(=O)COC(=O)c2ccc(Br)o2)c(C)n1Cc1ccco1 | / | 0 | / | 60* | -165 | /
C=CCNC(=O)[C@H]1[C@@H]2C(=O)O[C@@H](c3ccccc3)[C@@H](c3ccccc3)N2[C@@H](c2ccccc2OCCO)[C@]12C(=O)N(C(=O)OCCOC)c1ccc(C#CC3(O)CCCCCC3)cc12 | / | 12 | / | / | 53 | /
CCOC(=O)c1c(C)oc2c1c1c(c3ccccc32)OCN(CCCC(=O)O)C1 | 66 | -102 | -55 | 48* | -34 | 51*
CN(CC(=O)Nc1ccccc1Br)C(=O)c1ccc(COc2ccccc2)cc1 | 11 | / | -9 | -1 | -4 | 5
O=C1C(Br)=C(c2ccccc2)C(c2ccccc2)=C1c1ccccc1 | -77 | / | 80* | / | / | -50
O=C(NCc1ccccn1)c1ccc(Cl)s1 | 29 | -2 | -34 | 3 | / | 3
COc1ccc(NC(=O)Nc2ccc3c(c2)C(=O)N([C@@H](C)CO)C[C@H](C)[C@@H](CN(C)S(=O)(=O)c2cccs2)OCCCC[C@@H](C)O3)cc1 | / | -3 | / | / | / | 5
Cc1noc(C)c1NC(=O)Nc1ccc2c(c1)C(=O)N(C)[C@H]1CC[C@@H](CC(=O)N(C)C)O[C@@H]1CO2 | / | 4 | / | / | -10 | -2

Screening results: PubChem BioAssay, Broad Institute
